FBW7 activator: human FBW7 E3 ligase activation, primary screen. Q969H0. AlphaScreen FBW7–phospho-cyclin E peptide binding, activator screen. normalized activity (activation), % at 26.1 µM. hit rate 0.13% among 650,000; in the data active = normalized activity above about 1.9%;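 note: purified mutant Fbw7 with reduced substrate affinity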
TEAD-YAP inh: TEAD-YAP interaction inhibition | HEK-TIYL cells, TEAD-Gal4/YAP UAS-luciferase luminescence | inhibition, % at 9.12 µM | hit rate 1.4% among 640,000; in the data active = inhibition above about 32%;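 note: 0% = median of test compound wells and 100% = reference inhibitor wells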
GPR151 activ: human GPR151 activation | Q8TDV0 | PathHunter beta-arrestin GPR151 cells, luminescence | activation, % at 11.2 µM | hit rate 1% among 650,000; in the data active = activation above about 4.9%;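 note: 0% = median of compound wells and 100% = cells with positive control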
MITF primary: human MITF inhibition, primary screen; inhibition, % at 2.6 µM; O75030; AlphaScreen MITF homodimerization, bead proximity signal; hit rate 0.91% among 650,000; in the data active = inhibition above about 50%;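 note: 0% = vehicle wells with protein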
GPR151 conf act: human GPR151 activation, confirmation screen; GPR151 PathHunter beta-arrestin cells, luminescence, 90 min; % of EA-reagent control over plate median; AID 1508609; 6,700 tested, under 10 active; shares compounds with GPR151 activ; activation, % at 11.2 µM;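 active = mean percent activation across replicates above the confirmation screen cutoff of 4.91%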
GPR119 ag: counter-screen for GPR151 activators: effect on human GPR119 | shares compounds with GPR151 activ | GPR119 PathHunter beta-arrestin cells, luminescence, 90 min; 0 = compound-well median, 100 = enzyme-acceptor control | activation, % at 11.2 µM | hit rate 0.3% among 6,700 | AID 1508611;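 active = mean percent activation in the counterscreen above 29.09%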;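 note: counterscreen on off-target GPR119 to flag nonselective hits from the GPR151 activator screen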
Target sequence (Q8TDV5 whole entry, looked up): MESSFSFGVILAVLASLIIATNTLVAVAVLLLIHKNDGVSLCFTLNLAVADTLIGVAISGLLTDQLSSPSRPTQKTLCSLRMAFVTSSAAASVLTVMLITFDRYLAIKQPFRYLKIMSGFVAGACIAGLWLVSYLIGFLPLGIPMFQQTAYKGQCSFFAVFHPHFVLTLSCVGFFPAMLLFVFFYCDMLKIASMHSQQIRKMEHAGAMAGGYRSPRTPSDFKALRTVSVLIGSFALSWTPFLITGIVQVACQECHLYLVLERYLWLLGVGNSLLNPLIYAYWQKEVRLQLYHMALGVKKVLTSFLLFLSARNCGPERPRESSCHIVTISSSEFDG
* = called active by the depositor; · = not tested or not shown. A selection: hits, their analogues and other compounds. The true share with any hit is near 3.5%.

SMILES	FBW7 activator	TEAD-YAP inh	GPR151 activ	MITF primary	GPR151 conf act	GPR119 ag
Nc1cccc(-c2nc3ccc(N)cc3[nH]2)c1	0	-9	-8	2	·	·
CCOc1ccc(NC(=O)CSc2nc(NCCc3ccccc3)c3ccccc3n2)cc1	0	3	6.0*	4	0	7
COC(=O)c1cccc(NC(=O)CN2C(=O)c3ccc([N+](=O)[O-])cc3C2=O)c1C	1	-3	5.1*	-10	1	10
CCOc1ccc2[nH]c(=O)c(CN(CC3CCCO3)C(=O)N(CC)CC)cc2c1 (centres undefined)	0	3	0	-1	·	·
COc1ccc(-n2nnc3c(N4CCN(C(=O)Cc5ccc(Cl)cc5)CC4)ncnc32)cc1	0	0	5.5*	1	0	-3
Cc1ccc(C(C)C)c(OC2=NS(=O)(=O)c3cc([N+](=O)[O-])ccc32)c1	0	6	13*	16	-1	-6
O=C(NCC1CCCN1S(=O)(=O)c1ccccc1)C(=O)NC1CCCCC1 (centres undefined)	0	-7	21*	-9	0	-7
CN(C1=C(NCCO)C(=O)c2ccccc2C1=O)c1ccccc1	0	3	0	24	·	·
O=C(CCN1C(=O)C2C3C=CC(C3)C2C1=O)N1CCN(c2ccccc2F)CC1 (centres undefined)	0	3	5.1*	13	0	-6
FC(F)(F)c1cccc(CNc2ccnc(NCCN3CCOCC3)n2)c1	0	24	2	6	·	·
COc1cccc(-c2cc(C(=O)N3CCN(Cc4ccccc4)CC3)on2)c1	0	-8	-1	-11	·	·
COc1ccc(N2C(=O)NC(=O)/C(=C/c3cc(Cl)c(O)c(OC)c3)C2=O)cc1	0	-3	1	4	·	·
Cc1cc(C(=O)/C=C/N(C)C)c(C)s1	0	-6	0	1	·	·
CC(C)CC1=NN2C(=N)/C(=C/c3cccc(OCCOc4ccc(Br)cc4)c3)C(=O)N=C2S1	0	-49	2	-2	·	·
CCOC(=O)N1CCC(NC(=O)C(=O)CC(=O)c2ccc(OC)cc2)CC1	0	13	5.4*	4	0	13
COc1ccc(C(=O)N(C)c2ccccc2)cc1S(=O)(=O)N1CCCC1	0	-5	5.2*	4	0	0
CCC(=O)Nc1nnc(SCc2cc(=O)c(OC(=O)c3ccccc3C)co2)s1	0	2	0	14	·	·
O=C(Nc1ccc([N+](=O)[O-])cc1Cl)c1cc(Br)ccc1O	0	-70	1	5	·	·
CC(C)c1c(-c2ccccc2)[n+](=O)c2c(n1[O-])CCCCC2	0	0	5.2*	-6	-1	3
Cc1ccc(/C=C2\C(=O)NC(=O)N(c3cccc(Br)c3)C2=O)cc1[N+](=O)[O-]	0	8	5.1*	-4	0	12
CCCn1cnc2sc(C(=O)Nc3ccccc3OC)c(C)c2c1=O	0	-8	11*	0	-1	-12
COc1ccc(CNC(=O)CCCc2nc3ccccc3c(=O)[nH]2)cc1	0	-2	6.3*	-3	1	6
C[n+]1cccc(C(=O)Nc2ccccc2)c1	0	-1	5.4*	17	-1	-8
CC(C)CC(=O)Nc1nnc(Cc2ccccc2)s1	0	-22	-1	-2	·	·
CCN(Cc1ccccc1)C(=O)Cn1c(=O)n(-c2ccc(OC)cc2)c(=O)c2ccccc21	0	11	7.9*	2	1	-1
CC(C)C(=O)Nc1cccc(C(=O)N2CCCc3ccccc32)c1	0	10	6.5*	18	1	-1
COc1cc(/C=C2\SC(=S)NC2=O)ccc1OS(=O)(=O)c1ccccc1	0	18	7.9*	11	0	6
CCCCN(C)S(=O)(=O)c1cc2c(cc1C)N(C(C)=O)CCO2	0	-2	6.2*	-3	1	0
Cc1cc(C(=O)COC(=O)c2cccc(NS(C)(=O)=O)c2)c(C)n1-c1ccccc1	0	25	-1	8	·	·

Screening data: PubChem, The Scripps Research Institute Molecular Screening Center
